Screens deposited in PubChem BioAssay by Broad Institute.
Rtt109 Vps75 = inhibitors of C. albicans Rtt109/Vps75 HAT, primary screen, biochemical, ThioGlo CoA-SH fluorescence, plate reader; actives 0.16% (n = 330,000); purified Rtt109/Vps75, 4 h; inhibition, % at 34.9 µM; AID 540336, 2011;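 active = inhibition of at least 50% in every replicate; inconclusive = best replicate reaches 50% inhibition but some replicates fall short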
Target sequence (Q5AAJ8 whole entry, looked up): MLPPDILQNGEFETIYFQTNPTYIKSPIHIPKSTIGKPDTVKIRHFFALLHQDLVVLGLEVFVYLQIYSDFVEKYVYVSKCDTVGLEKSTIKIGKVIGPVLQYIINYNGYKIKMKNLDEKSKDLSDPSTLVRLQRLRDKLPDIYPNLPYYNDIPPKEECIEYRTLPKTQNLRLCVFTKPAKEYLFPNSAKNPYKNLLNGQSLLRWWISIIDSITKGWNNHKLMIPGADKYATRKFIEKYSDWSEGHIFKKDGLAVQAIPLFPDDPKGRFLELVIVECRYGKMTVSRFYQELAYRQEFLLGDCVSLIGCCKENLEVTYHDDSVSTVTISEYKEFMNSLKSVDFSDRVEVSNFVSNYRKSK
MITF TRPM1 HTS = activators of MITF-driven TRPM1 promoter reporter, primary screen, cell-based, SK-MEL-5, luciferase, single point; actives 0.75% (n = 300,000); activation, % at 12.5 µM; SK-MEL-5 TRPM1-promoter luciferase, 24 h; % of positive control, neutral wells = 0; AID 588334, 2011;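 active = mean activation of at least 80% with every replicate also reaching 80%; inconclusive = mean reaches 80% but some replicate falls short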
esBAF inh = Bmi1 luciferase reporter increase in mESCs, primary screen, esBAF inhibitor project, mouse ES cells, Bmi1 luciferase knock-in, single point | 24 h; 100% = twice the neutral-well signal | reporter increase, % at 12.5 µM | actives 2% (n = 350,000) | AID 602393, 2012; in the data active = activation above about 40%; inconclusive = no clear call, values can overlap the other calls;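 also: a rise in the Bmi1 reporter signal indicates esBAF inhibition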
Wnt bcat act = Wnt/beta-catenin pathway activators, primary screen, cell-based, plate reader, single point; Wnt/beta-catenin reporter cell assay, activator; activation, % at 9.35 µM; actives 1.2% (n = 300,000); AID 743398, 2014; in the data active = activation above about 30%, passing the limit was not always enough; inconclusive = no clear call, values can overlap the other calls
C2C12 statin = suppressors of statin myotoxicity in C2C12 myotubes, primary screen, cell-based, single point, plate reader; actives 0.78% (n = 330,000); C2C12 myotubes + simvastatin, ATP luminescence, 48 h; scaled: DMSO 0, geranylgeraniol control 100; AID 602340, 2012; rescue of ATP level, % at 7.49 µM;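 active = mean ATP rescue above about 67%, or every replicate alone reaching that limit, limit read from the data, passing the limit was not always enough; inconclusive = no clear call, values can overlap the other calls; inactive = mean under the limit and some replicate under it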;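 also: myotubes were challenged with 10 µM simvastatin during compound exposure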
A number is an active result; n = inactive; u = inconclusive; x = no result given. The list is not random: actives were taken first. Their share in the collection is about 3.1%.

SMILES | Rtt109 Vps75 | MITF TRPM1 HTS | esBAF inh | Wnt bcat act | C2C12 statin
COc1ccc(NC(=O)Nc2ccc3c(c2)CCC3)cc1 | n | 105 | 52 | n | n
Cc1ccccc1S(=O)(=O)NCC[C@H]1CC[C@H](NC(=O)C2CCOCC2)[C@H](CO)O1 | x | x | n | x | n
COc1ccc(C)cc1Cn1nnc2ccccc21 | n | n | n | n | n
O=C1S/C(=C\c2cccs2)C(=O)N1c1ccc(O)cc1 | n | 98 | 50 | 44 | n
COc1ccc(F)cc1-c1cc(C(=O)NC2CCCCC2)[nH]n1 | x | x | 49 | n | n
CCc1ccc(C(=O)Nc2cc(C)ccc2F)s1 | n | n | 66 | n | n
CO[C@H](CN(C)S(=O)(=O)c1ccc(Cl)cc1)[C@H](C)CN([C@@H](C)CO)S(=O)(=O)c1cccc(Cl)c1 | x | x | n | x | n
C/C(=N\NC(=O)COc1ccc(C(C)(C)C)cc1)c1ccc(-n2ccnc2)cc1 | n | n | 47.5 | x | n
COc1ccc2oc(=O)c(C(=O)N3CCN(c4ccccc4C)CC3)cc2c1 | n | 105.5 | 75.7 | 49.5 | n
N#C/C(=C\c1ccc(OCc2ccc(C(=O)O)cc2)cc1)C(=O)NCc1ccccc1 | n | n | n | n | n
CCCCc1nc2cc(C(=O)N(C)C3CCOCC3)ccc2o1 | n | n | 94 | u | n
Cc1cccc(NC(=O)Cn2nnc3ccccc32)c1 | n | n | 63.2 | n | n
O=C(NC1Cc2ccccc2C1)[C@H]1[C@H](CO)[C@H]2Cn3c(ccc(-c4ccccc4F)c3=O)[C@@H]1N2 | x | x | n | x | n
CO[C@H]1CN(C)C(=O)c2ccc(NC(C)=O)cc2OC[C@H](C)N(C(=O)c2ccccc2F)C[C@@H]1C | x | x | n | x | n
O=C(Nc1cccc(Cl)c1)N[C@H]1CC[C@@H](CCNC(=O)C2CCOCC2)O[C@H]1CO | x | x | n | x | n
O=[N+]([O-])c1ccccc1OCc1nc(-c2cccs2)no1 | n | 119 | x | n | x
c1ccc(Cn2ccnc2-c2ccco2)cc1 | n | n | 56 | n | n
CSc1ccc(CNc2ccc(C)cc2)cc1 | n | n | 55 | x | n
CN(CC(=O)Nc1ccc(Cl)cc1)C(=O)c1cccc(S(=O)(=O)NCc2ccccc2)c1 | 60 | n | x | n | x
C[C@@H]1CN([C@H](C)CO)S(=O)(=O)c2ccc(C3=CCCCC3)cc2O[C@H]1CN(C)C | x | x | x | x | n
Cc1ccsc1/C=N/NC(=O)c1cccs1 | n | n | x | x | x
CN(CC(=O)Nc1c(Cl)cccc1Cl)C(=O)CNC(=O)c1sc2ccccc2c1Cl | n | x | n | n | n
Cc1ccc(/C=N/NC(=O)c2cccs2)cc1[N+](=O)[O-] | n | 117 | x | 40 | x
C[C@@H]1CN([C@H](C)CO)C(=O)Cc2cc(NC(=O)CCC(F)(F)F)ccc2O[C@H]1CN(C)Cc1ccc(Oc2ccccc2)cc1 | x | x | n | x | 102
CN(C)C(=O)C[C@@H]1C[C@@H]2c3cc(NC(=O)Nc4ccc(C(F)(F)F)cc4)ccc3O[C@@H]2[C@H](CO)O1 | x | x | n | x | n
SMILES | Rtt109 Vps75 | MITF TRPM1 HTS | esBAF inh | Wnt bcat act | C2C12 statin
COc1cc(C(=O)NCC(=O)NCC(c2ccco2)N2CCCCC2)cc(OC)c1OC (configuration not stated) | n | n | n | n | n
C[C@H]1CN([C@@H](C)CO)C(=O)c2cc(NS(=O)(=O)c3cn(C)cn3)ccc2O[C@H]1CN(C)S(=O)(=O)c1cn(C)cn1 | x | x | n | x | n
Cc1ccc(C(=O)Nc2ncc(Cc3ccc(F)cc3)s2)o1 | n | 144 | n | 65 | n
CCc1ccc(Nc2nc(C)cc(C)n2)cc1 | n | x | 49 | n | n
COCCNC(=O)C[C@@H]1C[C@H]2c3cc(N(C)C)ccc3O[C@H]2[C@@H](CO)O1 | x | x | n | x | n
O=C(NN1C(=O)C2C3c4ccccc4C(c4ccccc43)[C@@H]2C1=O)c1ccccc1 (some centres not stated) | n | n | x | 30 | x
CC(C)CC#Cc1ccc2c(c1)O[C@@H](CN(C)Cc1cccnc1)[C@@H](C)CN([C@@H](C)CO)S2(=O)=O | x | x | n | x | n
COCCNC(=O)C[C@@H]1CC[C@H]2[C@H](COc3ccc(NC(=O)C4CCCC4)cc3C(=O)N2C)O1 | x | x | n | x | n
O=C([C@@H]1N[C@@H]2c3ccc(C4=CCCC4)c(=O)n3C[C@@H]2[C@H]1CO)N1CCc2ccccc2C1 | x | x | n | x | n
COc1cc(/C=N/Nc2ccc(Cl)c(C(=O)O)c2)ccc1OC(=O)c1cccs1 | n | n | n | 37 | n
COc1ccc(/C=N/NC(=O)c2cccnc2)c2ccccc12 | n | n | n | n | n
Cc1ccc(NC(=O)CCCNC(=O)c2ccc(Cl)cc2)nc1 | n | n | 52 | n | n
Cc1cc(C)cc(-n2c(O)c(C=NC3CCS(=O)(=O)C3)c3ccccc3c2=O)c1 (configuration not stated) | n | n | n | x | n
Cc1cccc(-c2nc(CS(=O)CC(=O)NC3CCCC3)c(C)o2)c1 (configuration not stated) | n | x | n | n | n
Cc1ccc2nc(-c3ccc(NC(=O)CCN4C(=O)c5ccccc5C4=O)cc3)sc2c1 | n | n | x | n | x
Nc1nsc2ccccc12 | n | n | n | n | 120
C[C@@H]1CCCCO[C@@H](CN(C)C(=O)Nc2cccc3ccccc23)[C@@H](C)CN([C@H](C)CO)C(=O)c2cc(NS(=O)(=O)c3ccc(Cl)cc3)ccc2O1 | x | x | n | x | 94.4
CCCOc1ncnc2c1[nH]c1ccc(OC)cc12 | n | x | x | 52 | x
COc1ccc(-c2csc(N(C)C(=O)c3cccs3)n2)cc1 | n | 97 | u | 38 | n
Cc1cccc(-c2nc(C#N)c(N3CCCCC3)o2)c1 | n | n | 50 | n | n
COC(=O)c1ccc(COc2ccc(C)cc2[N+](=O)[O-])o1 | n | x | x | 36 | x
Cc1ccc(S(=O)(=O)NCC[C@@H]2CC[C@H](NC(=O)Nc3ccccc3F)[C@H](CO)O2)cc1 | x | x | n | x | n
C[C@H]1CN([C@@H](C)CO)C(=O)c2cccc(NS(=O)(=O)c3ccc(Cl)cc3)c2O[C@H]1CN(C)Cc1ccc(Cl)c(Cl)c1 | x | x | n | x | n
CC1CCc2nc3sc4c(c3c(N)c2C1)CCCC4 (configuration not stated) | n | n | x | 45 | x
CCOC(=O)c1ccc(-c2ccc(C=O)o2)cc1 | n | n | 54 | 53 | n
SMILES | Rtt109 Vps75 | MITF TRPM1 HTS | esBAF inh | Wnt bcat act | C2C12 statin
CCn1c(=O)c2ccccc2n(Cc2cccc([N+](=O)[O-])c2)c1=O | n | n | n | n | n
O=C(N[C@@H]1CC[C@@H](CCNS(=O)(=O)Cc2ccccc2)O[C@H]1CO)c1cnccn1 | x | x | n | x | n
CO[C@@H]1CC[C@H]2CCN(C)C(=O)C[C@H](c3ccccc3)CN(C)C(=O)c3cccc(C#N)c3OC[C@H]1O2 | x | x | n | x | n
Cc1cc(NS(=O)(=O)c2ccc(NC(=O)Nc3ccc4c(c3)OCO4)cc2)no1 | n | n | 42 | x | n
Cc1nnc(Sc2nc3c(c(=O)n(C)c(=O)n3C)n2Cc2ccccc2Cl)s1 | n | n | n | n | 118.0
Cc1noc(C)c1S(=O)(=O)Nc1ccc2c(c1)C(=O)N([C@@H](C)CO)C[C@H](C)[C@H](CN(C)C(=O)CCCN(C)C)OCCCC[C@H](C)O2 | x | x | n | x | x
